Sampled rows, rich in hits. Any-hit rate of the full collection: about 3.9%.
D1 antagonist – blocks dopamine activation of the human D1 receptor; activity change, negative = inhibition, % at 10 µM; AID 504652; P21728; 360,000 tested, 3.2% active; HEK293 TREx D1 cells, calcium flux, dopamine EC80; stronger effect = lower value; in the data active means activity change below about -30%
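HEK293 T-REx cells expressing inducible, force-coupled D1 receptor; no-wash Ca dye, 30–90 min RT. Cmpd → 180 s read at 1 Hz → EC80 DA → 180 s read.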
GALK inh – blocks human galactokinase activity; Potency, µM (series often up to 57.5 µM), hits mostly inhibitors; Purified GALK, Kinase-Glo residual ATP luminescence; P51570; 270,000 tested, 0.007% active
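Quantitative HTS: GALK 5 nM, ATP 35 uM, galactose 100 uM, 1 h room temperature, then luciferase-based ATP detection.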
D1 PAM – human D1 dopamine receptor positive modulation; HEK293 TREx D1 cells, calcium flux, dopamine EC20 potentiation; potentiation, % at 10 µM; AID 504651; 360,000 tested, 0.036% active; in the data active means potentiation above about 30%
Eya2 inh – inhibitors of human Eya2 phosphatase activity | recombinant Eya2, OMFP fluorescence dephosphorylation (OMFP is methylfluorescein phosphate) | Potency, µM (highest dose often 76.9 µM), most hits filed as inhibitors | 330,000 tested, 0.006% active
Target sequence (O00167 whole entry, looked up): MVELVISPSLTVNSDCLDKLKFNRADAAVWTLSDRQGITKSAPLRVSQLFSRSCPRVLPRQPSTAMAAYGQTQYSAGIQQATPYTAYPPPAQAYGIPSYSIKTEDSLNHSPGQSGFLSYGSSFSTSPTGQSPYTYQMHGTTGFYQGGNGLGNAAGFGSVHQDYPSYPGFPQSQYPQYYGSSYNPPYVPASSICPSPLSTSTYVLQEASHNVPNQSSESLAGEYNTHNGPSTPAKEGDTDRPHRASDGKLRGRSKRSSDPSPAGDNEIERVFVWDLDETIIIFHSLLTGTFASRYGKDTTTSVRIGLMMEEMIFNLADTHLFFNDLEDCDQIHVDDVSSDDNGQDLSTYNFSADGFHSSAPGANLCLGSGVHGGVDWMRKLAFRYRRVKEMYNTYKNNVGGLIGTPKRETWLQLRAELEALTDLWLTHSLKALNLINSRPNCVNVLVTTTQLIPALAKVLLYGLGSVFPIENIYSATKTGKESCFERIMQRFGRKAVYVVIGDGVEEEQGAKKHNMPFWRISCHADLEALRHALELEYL
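Eya2 protein (added as 0.2 uM solution) was preincubated with compound for 10 min at ambient temperature in 50 mM HEPES pH 7.5, 50 mM NaCl, 5 uM MgCl2, 0.05% BSA, 1 mM DTT. OMFP (added at 50 uM) then reacted 10 min; fluorescence read at 485/525 nm.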
USP2a block – inhibitors of human ubiquitin-specific protease USP2a; Potency, µM (top dose mostly 38.3 µM), hits mostly inhibitors; USP2 core, Ub-CHOP2 coupled fluorogenic reporter, 485/531; 330,000 tested, 0.01% active; O75604; AID 463254
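Cell-free coupled assay: 10nM USP2 core preincubated 30min RT with compound in Tris-HCl pH 8.0/CaCl2/CHAPS buffer, then 25nM Ub-CHOP2 and 25nM reporter substrate; fluorescence (Ex 485/Em 531) read after 60min RT, normalized to NEM inhibition, concentration-response curves fitted.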
D1 ag – human D1 receptor agonism | HEK293 T-REx D1 cells, calcium flux, agonist mode | activation, % at 2 µM | 360,000 tested, 1% active; in the data active means activation above about 30%
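Inducible HEK293 T-REx D1 cells, force-coupled to calcium signalling, were plated at 4000 cells/well with tetracycline and held overnight at 30 C. After no-wash calcium dye loading, compound-evoked calcium rise over 180 s flagged agonists.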
Each line names hits and unclear results; the compound was inactive in the other large screens. Unless noted, the call rests on the fitted dose curve; in most records, active means well fitted inhibition curve with a large enough effect; inconclusive means small, poorly fitted or top-dose-only effect, or effect the other way; inactive means flat fitted curve, though single readings scatter.

Cc1cccc2sc(N(CCN(C)C)C(=O)C3CCN(S(=O)(=O)c4cccs4)CC3)nc12	D1 ag 39 (no result: GALK inh)
COc1ccccc1CNC(=O)CCn1c(=O)c2ccccc2n(CC(=O)Nc2ccc(C)cc2Cl)c1=O	none (no result: GALK inh, Eya2 inh, USP2a block)
Cc1csc(NC(=O)CSc2ncnc3c2cnn3-c2ccccc2Cl)n1	D1 antagonist -31
O=C(CCS(=O)(=O)c1ccccc1F)Nc1ccc(N2CCN(Cc3ccccc3)CC2)cc1	D1 antagonist -39, Eya2 inh inconclusive (no result: GALK inh)
CC(=O)Nc1ccc(S(=O)(=O)Nc2ccc3c(c2)OCCO3)cc1Cl	D1 antagonist -31 (no result: GALK inh)
COc1cccc(NC(=O)Cn2c(=O)ccc3cc(S(=O)(=O)N4CCC(C)CC4)ccc32)c1	none (no result: GALK inh, Eya2 inh, USP2a block)
S=C(Nc1cccc(Cl)c1)NC1CCCCC1	D1 antagonist -33.9
CC(C)(C)OC(=O)Cc1nnc(C(C(=O)OCc2ccccc2)c2ccccc2)s1 (configuration not stated)	none (no result: GALK inh, Eya2 inh, USP2a block)
CCCCCn1c(=N)n(CC(O)COc2ccccc2OC)c2ccccc21 (configuration not stated)	none
O=C1C2C(C(=O)N1/N=C/c1cc(Br)cc([N+](=O)[O-])c1O)C1C=CC2C12CC2 (configuration not stated)	D1 antagonist -31
CCOC(=O)c1sc2ncc([N+](=O)[O-])cc2c1N	none
CN(CC(=O)Nc1cccc(F)c1)C(=O)c1csc2c1CCCC2	D1 ag 33 (no result: GALK inh)
CCOc1ccccc1NC(=O)c1c(C)cc(C)nc1SCC(=O)c1cccc(OC)c1	none (no result: GALK inh, Eya2 inh, USP2a block)
CCOc1ccccc1Nc1sc(C(=O)c2ccccc2)c(N)c1S(=O)(=O)c1ccc(C)cc1	none (no result: GALK inh, Eya2 inh, USP2a block)
Cc1cc(NC(=O)c2ccccc2)n(C(C)(C)C)n1	D1 antagonist -33 (no result: GALK inh)
COc1ccc(-c2nc(C#N)c(N3CCC(C(N)=O)CC3)o2)cc1	none
C/C=C(\C)C(=O)Nc1cccc(C2=NOC3(C2)C[C@@H](C(N)=O)N(C(=O)c2cc([N+](=O)[O-])cc([N+](=O)[O-])c2C)C3)c1 (some centres not stated)	none
CC1CCc2c(sc(NC(=O)CSc3ncnc4c3cnn4-c3ccccc3Cl)c2C#N)C1 (configuration not stated)	D1 antagonist -39 (no result: GALK inh)
O=C(c1ccc(N2CCCCC2)c([N+](=O)[O-])c1)N1CCN(S(=O)(=O)c2ccccc2)CC1	none (no result: GALK inh)
CCc1ccc(/C=C2/SC(=S)N(CCC(=O)Nc3ccc(C(=O)O)cc3)C2=O)cc1	none
CN1C[C@H](C(=O)N[C@]2(C)O[C@@]3(O)[C@@H]4CCCN4C(=O)[C@H](Cc4ccccc4)N3C2=O)CC2c3cccc4[nH]cc(c34)C[C@H]21 (some centres not stated)	D1 antagonist -62 (no result: GALK inh)
CN(C)c1ccc(CNC(=O)Cn2c(=O)oc3cc(S(=O)(=O)N4CCCCCC4)ccc32)cc1	none (no result: GALK inh, Eya2 inh, USP2a block)
Cc1nnc2c(N3CCN(c4ccccc4F)CC3)nc3ccc(C(=O)c4ccccc4)cc3n12	none (no result: GALK inh, Eya2 inh, USP2a block)
COc1ccc(S(=O)(=O)c2c(Nc3ccc(C)cc3)sc(C(=O)c3ccc4c(c3)OCO4)c2N)cc1	D1 antagonist -38, D1 ag 78 (no result: GALK inh, Eya2 inh, USP2a block)
CCCc1cc(C(=O)Cc2ccc(C(=O)OCC)o2)c(O)cc1O	none
COc1ccc(CN(C)c2ccc(S(=O)(=O)N3CCN(C)CC3)cc2[N+](=O)[O-])cc1OC	D1 antagonist -46 (no result: GALK inh)
Clc1ccc(/C=N/NC2=Nc3cccc4cccc2c34)cc1	D1 antagonist -33
COc1ccccc1-c1ccc(/C=C2\C=CC(=O)O2)o1	Eya2 inh inconclusive, D1 ag 292
CCc1ccccc1Nc1cc(C(=O)NCCCN(C)C2CCCCC2)c2ccccc2n1	D1 ag 34.5 (no result: GALK inh, Eya2 inh, USP2a block)
Nc1c(-c2nc(-c3cccs3)no2)nnn1-c1ccc(Cl)cc1	none (no result: GALK inh, Eya2 inh, USP2a block)
O=C(CN(c1ccc(Cl)c(C(F)(F)F)c1)S(=O)(=O)c1ccccc1)N1CCc2ccccc2C1	none (no result: GALK inh, Eya2 inh, USP2a block)
CCCCc1ccc(NS(=O)(=O)c2ccc(N3CCCCS3(=O)=O)cc2)cc1	none (no result: GALK inh, Eya2 inh, USP2a block)
Cc1ccc(-c2ccc(C3C(C#N)=C(N)Oc4n[nH]c(C)c43)o2)cc1 (configuration not stated)	D1 antagonist -47.8
Cn1c(=O)c2c(-c3ccccc3)n3c(c2n(C)c1=O)C(c1ccccc1[N+](=O)[O-])Nc1ccccc1-3 (configuration not stated)	none (no result: GALK inh, Eya2 inh, USP2a block)
Cc1cc2nc3s/c(=C/c4ccc(-c5ccccc5C(=O)O)o4)c(=O)n3c2cc1C	D1 antagonist -38, D1 ag 142 (no result: GALK inh)
CCCSCCCNC(=O)c1cc2n(n1)CCCN(Cc1ccc(C)cc1)C2=O	D1 ag 56 (no result: GALK inh, Eya2 inh, USP2a block)
COc1cccc(-c2ccc3c(N)c(C(=O)Nc4ccc(C)c(F)c4)sc3n2)c1	none (no result: GALK inh, Eya2 inh, USP2a block)
COCc1nn2c(N)c(C#N)cnc2c1-c1ccccc1	none
Cc1cccc(N2C(=O)C(CC(=O)Nc3ccc(F)cc3)N(C3CCCC3)C2=O)c1 (configuration not stated)	none (no result: GALK inh, Eya2 inh, USP2a block)
CCN(CC)CCCNC(=O)CSc1nc(-c2ccc(F)cc2)cc(C(F)(F)F)n1	D1 antagonist -41
COc1ccc(CCC(=O)NCCS(=O)(=O)N2CCN(c3ccccc3OC)CC2)cc1	D1 antagonist -33
COc1cc(OC)c(NC(=O)CCn2cnc3onc(-c4ccc(F)cc4)c3c2=O)cc1Cl	none (no result: GALK inh, Eya2 inh, USP2a block)
COc1cc(OC)c(NS(=O)(=O)c2cc(-c3cnc(C4CC4)o3)ccc2C)cc1Cl	none (no result: GALK inh, Eya2 inh, USP2a block)
CCOCCc1nn2c(=O)cc(COC(=O)C3CCCCC3)nc2s1	none (no result: GALK inh, Eya2 inh, USP2a block)
COc1ccc(OCC(O)CNCCOc2ccccc2OC)c(C(C)(C)C)c1 (configuration not stated)	Eya2 inh inconclusive, D1 ag 59 (no result: GALK inh)
CC(C)[C@H](N)c1nnc(SCc2ccc(Cl)cc2)o1	none
CCOC(=O)Cc1csc(NC(=O)Cc2ccc(Br)cc2)n1	D1 antagonist -37
O=C(COC(=O)CSc1cc(Cl)ccc1Cl)Nc1ncc(C(F)(F)F)cc1Cl	D1 antagonist -32
CCC1CCCCN1S(=O)(=O)c1ccc(NC(=O)c2nc(S(C)(=O)=O)ncc2Cl)cc1 (configuration not stated)	D1 antagonist -34
COCCn1c(SCC(=O)c2c(N)n(C3CC3)c(=O)[nH]c2=O)nc2ccccc21	D1 antagonist -41 (no result: GALK inh)
O=C(COC(=O)CNC(=O)c1ccc(Cl)cc1Cl)NNC(=O)c1ccccc1	none (no result: GALK inh)
CN(C)c1ccc(/C=C2\SC(=O)N(CCc3nnc(N)s3)C2=O)cc1	D1 ag 62
Cc1c(C(C)C)c(=O)n(-c2ccc(S(=O)(=O)NCc3ccccc3)cc2)n1C	none
COc1ccc(NC(=O)CC2C(=O)N(c3cccc(OC)c3)C(=O)N2Cc2ccc3c(c2)OCO3)cc1 (configuration not stated)	none (no result: GALK inh, Eya2 inh, USP2a block)
O=C(NCc1csc(-c2ccccc2)n1)c1ccco1	none
COc1cccc(CNS(=O)(=O)c2cnc(N)nc2)c1	none (no result: GALK inh, Eya2 inh, USP2a block)
COc1ccc(CNCc2cc(C)c(OC)cc2C)c(OC)c1	D1 ag 30
